# Experimental data published in the supplement of paper PMC6555819.
# Columns and labels:
# Test in all cases: PBM binding z-score (relative to random genomic background probes); higher = stronger binding; sequences stand for … in GC…GCGATTGACAGCGTAGAATGAAGG
# [1] = test system: FXR:RXRa (NR concentration 270 nM, RXRa partner concentration 90 nM)
# How it was run: (§1)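 For binding z-scores, the reference was random background probes on custom Agilent 4×180K protein-binding microarrays. These arrays were incubated 1 h with ligand-free nuclear receptor dimers in PBS pH 7.4, 2% milk, 0.02% Triton X-100, 1 mM DTT, 0.2 mg/mL BSA and 0.4 mg/ml salmon testes DNA. Fluorescence was scanned after antibody detection of each partner (one per run) and regression-normalized.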
# [2] = test system: LXRa:RXRa (NR concentration 270 nM, RXRa partner concentration 90 nM)
# How it was run: as §1
# [3] = test system: LXRa homodimer (NR concentration 270 nM)
# How it was run: as §1
# [4] = test system: LXRb homodimer (NR concentration 270 nM)
# How it was run: as §1
# [5] = test system: PPARa:RXRa (NR concentration 270 nM, RXRa partner concentration 90 nM)
# How it was run: as §1
# [6] = test system: PPARg:RXRa (NR concentration 180 nM, RXRa partner concentration 90 nM)
# How it was run: as §1
# [7] = test system: PPARg:RXRa 270nM:90nM, anti-RXR (NR concentration 270 nM, RXRa partner concentration 90 nM)
# How it was run: as §1
# [8] = test system: PPARg:RXRa 30nM:10nM, anti-RXR (NR concentration 30 nM, RXRa partner concentration 10 nM)
# How it was run: as §1
# [9] = test system: PPARg:RXRa 90nM:30nM, anti-RXR (NR concentration 90 nM, RXRa partner concentration 30 nM)
# How it was run: as §1
# [10] = test system: PPARg:RXRa DBDmut IVT, anti-RXR (DBD mutation: RXRa K156A/R161A, NR concentration 270 nM, RXRa partner concentration 90 nM)
# How it was run: as §1
# [11] = test system: PPARg:RXRa IVT, anti-PPARg (NR concentration 270 nM, RXRa partner concentration 90 nM)
# How it was run: as §1
# [12] = test system: PPARg DBDmut:RXRa IVT, anti-PPARg (DBD mutation: PPARg1 K132A/R137A, NR concentration 270 nM, RXRa partner concentration 90 nM)
# How it was run: as §1
# [13] = test system: PPARg DBDmut IVT, anti-PPARg (DBD mutation: PPARg1 K132A/R137A, NR concentration 270 nM)
# How it was run: as §1
# [14] = test system: PPARg homodimer (NR concentration 180 nM)
# How it was run: as §1
# [15] = test system: PXR:RXRa (NR concentration 270 nM, RXRa partner concentration 90 nM)
# How it was run: as §1
# [16] = test system: PXR homodimer (NR concentration 270 nM)
# How it was run: as §1
# [17] = test system: RARa:RXR (NR concentration 270 nM, RXRa partner concentration 90 nM)
# How it was run: as §1
# [18] = test system: RARa homodimer (NR concentration 270 nM)
# How it was run: as §1
# [19] = test system: RARb:RXRa (NR concentration 270 nM, RXRa partner concentration 90 nM)
# How it was run: as §1
Sequence,PBM binding z-score [1],PBM binding z-score [2],PBM binding z-score [3],PBM binding z-score [4],PBM binding z-score [5],PBM binding z-score [6],PBM binding z-score [7],PBM binding z-score [8],PBM binding z-score [9],PBM binding z-score [10],PBM binding z-score [11],PBM binding z-score [12],PBM binding z-score [13],PBM binding z-score [14],PBM binding z-score [15],PBM binding z-score [16],PBM binding z-score [17],PBM binding z-score [18],PBM binding z-score [19]
CCTACTGGGCAAAAAAGGTCATTGATGCCGATAA,3.26,4.69,3.15,-0.0939,4.85,1.45,2.78,0.775,1.99,0.468,1.62,-0.0172,-0.686,2.27,4.27,1.28,4.86,0.909,3.81
CGTCCAAGGTCAAAGGTCAGCGAAGAGATGACGG,8.78,7.06,3.38,1.66,7.31,11,8.69,8.19,9.49,4.17,6.07,0.648,0.832,4.17,7.19,1.93,8.63,2.3,
ATCGAAAGGTCGTGAGGTGAGTACACAGAAAGGC,4.79,4.23,0.197,0.501,5.02,3.98,4.57,1.74,3.26,0.432,2.33,1.04,0.897,2.45,3.57,0.557,4.33,0.76,3.91
CCTTACGGGTCACTCAAGGTTATAGCATCGGAGT,5.96,7.83,3.32,-0.133,4.73,3.97,4.48,1.55,3.36,2.86,3.83,1.98,1.29,3.87,6.13,1.3,4.95,0.631,4.07
ACTAGTTGGTCAGCTGAGGTAACACACAATTCGG,1.15,-0.066,0.00608,0.472,0.41,0.76,0.156,0.214,-0.00453,1.07,1.11,0.194,0.609,0.0938,0.509,-0.174,1.3,-0.362,1.03
TCTAGTTGGTCAAAGGTCAAACACTCGAAATGCG,6.51,6.59,5.24,2.77,6.82,11.2,10.3,9.94,11,3.57,6.13,0.582,1.1,5.11,6.28,2.64,7.64,2.96,5.23
TGTCAAAGTTCTAAGGTAACGTAAGTATCCACAC,0.449,0.196,-0.388,-0.268,0.624,0.871,1.41,0.457,1.15,-0.558,1.37,1.07,0.895,0.299,0.23,0.0534,1.09,0.0558,0.779
GCTTACGGGTCAAAGGTTAAAGCATGAATAGAAT,7.68,6.08,0.955,0.412,7.2,11.8,9.59,9.12,10.3,4.74,6.3,1.36,2.46,1.69,6.29,0.364,8.66,0.51,4.94
TCTACTTGGTCACGGAGGTCACACACGACGGGTA,3.59,3.73,3.08,1.3,3.99,3.67,4.1,3.72,3.83,3.04,4.21,1.37,1.65,3.86,4.67,2.05,4.97,2.04,3.89
AGAGTGAGGTTACCAAAGATCAGGGAAACGCTTG,2.09,6.39,0.104,0.461,3.01,1.54,1.63,0.448,1.15,1.07,1.49,-0.228,-0.0667,0.744,1.7,0.558,1.97,0.667,2.48
ATATGTAGGTTATCGGGTCATTCATTTTGCGCAT,3.17,3.12,1.9,1.4,5.09,7.3,6.11,3.77,5.76,7.75,7.84,5.27,4.21,4.1,3.39,1.23,3.75,2.1,2.43
GCTGCTAGGTCAGGTTGGTCAGCTAACGGGTACG,1.01,0.656,-0.0662,-0.325,1.52,0.389,0.622,-0.261,0.176,2.95,2.05,-0.747,-0.959,0.974,0.333,-0.532,0.458,-0.285,3.33
CCTACTGGGCCACGAAAGGGCATTGATTCAGTGA,-0.208,0.621,-0.166,-1.21,1.7,1.78,1.95,0.197,0.806,5.38,5.14,0.311,0.299,-0.0604,0.616,-0.539,0.471,-0.24,1.69
ATATGTAGGTTAGCGGGGGTCATTCAGACTAGGC,5.82,5.95,3.96,8.88,5.81,6.96,6.71,4.14,6.07,7.07,6.87,5.31,9.65,3.57,6.34,3.48,5.77,1.94,3.55
